GDH-TPI counter-1 – GDH-TPI coupled enzyme inhibition counter-screen. GDH-TPI coupled enzyme counterscreen, NADH absorbance. inhibition, % at 4.8 µM. 1.2% of 360,000 active. AID 588335; in the data active = inhibition above about 30%
BoNT-A LC inh2 – inhibitors of Botulinum neurotoxin A light chain protease; inhibition, % at 10 µM; multiplex microsphere protease substrate cleavage, flow cytometry; 0.17% of 360,000 active; in the data active = inhibition above about 30%; inconclusive = no clear call, values can overlap the other calls
Anthrax LF inh2 – anthrax lethal factor protease inhibition; P15917; AID 588501; multiplex microsphere protease cleavage assay, LF; inhibition, % at 10 µM; 0.12% of 360,000 active; in the data active = inhibition above about 30%; inconclusive = no clear call, values can overlap the other calls
Bead autofluor – counter-screen for toxin protease inhibitors: compound fluorescence; fluorescence intensity (concentration not given with the values); compound autofluorescence counterscreen, microsphere flow cytometry; stronger effect = higher value; AID 624483; 3.1% of 360,000 active; in the data active = fluorescence intensity above about 16000; inconclusive = no clear call, values can overlap the other calls
FBA Mtb inh – Mtb fructose-bisphosphate aldolase inhibition; purified M. tuberculosis FBA, fluorescence read-out; inhibition, % at 1 µM; 2.3% of 360,000 active; AID 588726
Target sequence (P9WQA3 whole entry, looked up): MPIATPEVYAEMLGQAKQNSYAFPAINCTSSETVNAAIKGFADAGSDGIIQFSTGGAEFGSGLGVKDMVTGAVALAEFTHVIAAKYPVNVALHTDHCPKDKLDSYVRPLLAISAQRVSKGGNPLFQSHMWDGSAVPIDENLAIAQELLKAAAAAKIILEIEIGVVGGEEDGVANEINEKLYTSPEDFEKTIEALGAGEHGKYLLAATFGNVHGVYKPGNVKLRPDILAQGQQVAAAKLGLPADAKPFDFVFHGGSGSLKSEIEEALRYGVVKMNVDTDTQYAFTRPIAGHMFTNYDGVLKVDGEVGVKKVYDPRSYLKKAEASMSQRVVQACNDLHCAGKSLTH
BoNT F protease – inhibitors of Botulinum neurotoxin F light chain protease; Multiplex microsphere protease cleavage assay, flow cytometry; inhibition, % at 10 µM; 0.22% of 360,000 active; AID 588497; in the data active = inhibition above about 35%, passing the limit was not always enough; inconclusive = no clear call, values can overlap the other calls
Mtb FBA inh conf – confirmation of M. tuberculosis fructose-bisphosphate aldolase inhibitors; shares compounds with FBA Mtb inh; purified M. tuberculosis FBA, fluorescence read-out; inhibition, % at 1 µM; 78% of 5,600 active; AID 651616
GDH-TPI counter-2 – inhibits GDH-TPI coupling enzymes, flagging Mtb FBA hits. 81% of 5,600 active. shares compounds with FBA Mtb inh. GDH-TPI coupled enzyme counterscreen, fluorescence. inhibition, % at 1 µM; in the data active = inhibition above about 10%
A number is an active result; - = inactive; ? = inconclusive; . = no result given; + = active, no number. Sampled rows, rich in hits. Any-hit rate of the full collection: about 6.6%. Cut-off read from the data, not from the text of the source, unless noted: active = inhibition above about 27%; inactive = the rest.

SMILES | GDH-TPI counter-1 | BoNT-A LC inh2 | Anthrax LF inh2 | Bead autofluor | FBA Mtb inh | BoNT F protease | Mtb FBA inh conf | GDH-TPI counter-2
COCCNC(=S)N/N=C/c1ccc(N2CCOCC2)cc1 | 31 | - | - | - | 46 | - | + | +
Cc1cc(C)nc(SCc2nc3nc(C)cc(C)n3c2Br)n1 | - | - | - | - | 29.5 | - | 35.5 | 21.8
CNC(=O)/C(C#N)=C/c1c(N2CCN(C)CC2)nc2c(C)cccn2c1=O | - | - | - | - | 28 | - | 62 | 59
COc1cccc(-c2csc(NNC(=O)c3cccs3)n2)c1 | - | - | - | - | 63.7 | - | 27.6 | 14.2
O=C1CCC(C(=O)OCc2cc(=O)oc3ccc4ccccc4c23)=NN1 | - | - | - | - | 31 | - | 91 | 62
S=c1[nH]nc(-c2ccccc2)n1CC1CCCO1 (centres undefined) | - | - | - | - | - | - | . | .
CCOC(=O)c1[nH]c2ccc(OC)cc2c1NC(=O)CCN1CCCC(C)C1 (centres undefined) | - | - | - | - | 35 | - | + | +
CCOC(=O)c1sc2cccc(F)c2c1N | - | ? | - | 22763 | 103.2 | - | + | 197.8
CCOc1cc(C2NC(=O)NC(C)=C2C(=O)OCc2ccccc2)ccc1O (centres undefined) | - | - | - | - | - | - | . | .
COc1cc(Cl)c(C)cc1NC(=O)CSC1=NCCS1 | - | - | - | - | - | - | . | .
Cc1c(N(C)S(=O)(=O)c2ccc(Cl)c(C(=O)N3CCC(C(N)=O)CC3)c2)c(=O)n(-c2ccccc2)n1C | - | - | - | - | - | - | . | .
CCN(CC)Cc1c(O)ccc2c(=O)c(-c3ccccc3Cl)coc12 | 31 | - | - | - | 85 | - | + | +
CCOc1ccc(S(=O)(=O)N(C)c2ccc(OCC(=O)Nc3nc(-c4cc(OC)ccc4OC)cs3)cc2)cc1 | - | - | - | - | - | - | . | .
C[C@H](CO)N1C[C@H](C)[C@@H](CN(C)Cc2ccc(-c3ccccc3)cc2)OCc2cnnn2CCCC1=O | - | - | - | - | - | - | . | .
COc1ccc(NC2CCCN(C(=O)COc3ccc(C(C)=O)cc3)C2)cc1 (centres undefined) | - | - | - | - | - | - | . | .
COc1ccc(Cn2nnnc2C(c2cc3cccc(C)c3[nH]c2=O)N2CCN(C)CC2)cc1 (centres undefined) | - | - | - | - | - | - | . | .
Cc1ccc(S(=O)(=O)c2cc3ccccc3nc2N)cc1 | - | - | - | - | 36 | - | + | 193
CC(=O)c1ccc(S(=O)(=O)N(C)CCCC(=O)NCc2ccc3c(c2)OCO3)cc1 | - | - | - | - | 83.9 | - | 144.1 | 95.9
O=[N+]([O-])c1cc(/C=N/O)ccc1Sc1ccccc1 | - | - | - | - | - | - | . | .
Cc1ccc(C)c(Sc2ccc(S(=O)(=O)Nc3ccc(C(=O)O)cc3)cc2)c1 | - | - | - | - | - | - | . | .
Nc1ncccc1C(=O)OCC(=O)NC1CCCCCC1 | - | - | - | ? | 32.8 | - | 55.7 | 42.7
COc1cc(C(=O)Oc2ccccc2)ccc1OCc1c(C)noc1C | - | - | - | - | - | - | . | .
Cc1ccc(SCC(=O)NCCN2C(=O)CSC2=O)c(C)c1 | - | - | - | - | - | - | . | .
CN(C)CCn1c(SCc2ccccc2C#N)nc2c(sc3ccccc32)c1=O | - | - | - | - | 50 | - | 75 | 59
O=C(Oc1ccc2ccc(=O)oc2c1)c1ccccc1 | - | - | - | - | 63 | - | 50 | 41
SMILES | GDH-TPI counter-1 | BoNT-A LC inh2 | Anthrax LF inh2 | Bead autofluor | FBA Mtb inh | BoNT F protease | Mtb FBA inh conf | GDH-TPI counter-2
CCN(CC)CCNC(=O)Cn1c(-c2ccccn2)nc2ccccc21 | - | - | - | - | 37 | - | 145 | 121
Nc1ccc2ccccc2c1 | - | - | - | - | 28.4 | - | 40.1 | 34.4
Cc1ccc2c(c1)C(=O)C(=O)N2CC(=O)Nc1ccccc1NC(=O)c1ccccn1 | - | - | - | - | - | - | . | .
O=C(O)c1ccc(/C=N/n2cc(-c3ccccc3)[nH]c2=S)cc1 | - | - | - | - | 37 | - | 50 | 38
C=CCNc1nc(Nc2ccc(OC)c(OC)c2)c2sc(-c3ccccc3)cc2n1 | - | - | - | - | - | - | . | .
N#C/C(=C\c1ccc(Cl)cc1Cl)c1n[nH]c(Cn2cncn2)n1 | - | - | - | - | 36 | - | + | 165
NNC(=O)Cn1c(-c2ccccn2)nc2ccccc21 | - | - | - | - | - | - | . | .
CCn1c2ccccc2c2cc(/C=N/n3c(C)nnc3C)ccc21 | - | - | - | - | 40 | - | 62 | 48
Cc1cc(=O)oc2cc(OCC(=O)OCC(=O)Nc3ccccc3C(C)C)ccc12 | - | - | - | - | - | - | . | .
COc1ccccc1NC(=O)CSc1nc2c(sc3ccccc32)c(=O)n1CCN(C)C | - | - | - | - | 51 | - | 76 | 60
Cc1ccc(NC(=O)CC2NCCNC2=O)cc1 (centres undefined) | - | - | - | - | - | - | . | .
COC(=O)c1ccc(Cl)c(NC(=O)NC2CCCCC2)c1 | - | - | - | - | - | - | . | .
CC1CCc2sc3ncnc(N4CCN(C)CC4)c3c2C1 (centres undefined) | - | - | - | - | - | - | . | .
COC(=O)[C@]12CCCCC=C1N(Cc1cccc3ccccc13)C(=O)[C@H](CC(=O)NCC1CCCCC1)C2 | . | - | - | - | . | - | . | .
O=C(CSCc1nc2scc(-c3cccs3)c2c(=O)[nH]1)Nc1ccccn1 | - | - | - | - | 33.9 | - | - | -
CCOC(=O)c1[nH]c2cc3c(cc2c1NC(=O)CN1CCCC1)OCO3 | - | - | - | - | 73 | - | 76 | 49
O=C(Oc1cncc(Cl)c1)c1ccco1 | - | - | - | - | 33 | - | 57 | 62
CC(C)(C)C(O)CN1CCCC1 (centres undefined) | - | - | - | - | - | - | . | .
Cc1cc(C)n(-c2ccc(C(=O)N3CCC(CO)(Cc4ccccc4)CC3)cc2)n1 | - | - | - | - | - | - | . | .
COc1ccc2oc(-c3ccccc3)c(C(=O)N(C)C)c2c1 | - | - | - | - | 34 | - | 120 | 113
CCC(C)NC(=O)c1cnn2c(C)c3c(nc12)CCCC3 (centres undefined) | - | - | - | - | 46 | - | + | +
COc1cc(NC(=O)COc2ccc(-n3ccnc3)cc2)cc(OC)c1 | - | - | - | - | - | - | . | .
COc1ccc(C(=O)c2sc3nc(-c4ccc(OC)cc4)ccc3c2N)cc1 | - | - | - | - | 34 | - | 28 | 31
CCOC(=O)c1c(-c2ccccc2)oc2ccc(OCC(O)CN(C)C)cc12 (centres undefined) | - | - | - | - | 48 | - | 44 | 32
CCc1cc2ccc(C)cc2nc1SCC(=O)Nc1cc(OC)c(OC)cc1C(=O)O | - | - | - | - | 47 | - | - | -
